# Results: PubChem BioAssay
# For some of these results: Entries with a potency or affinity are not part of this list. Some of the results follow. Inconclusive results are not listed. Calls of active or inactive are those of the source. Unless noted, how the calls were made is not given here.
# Tests used:
# [1] = Ring1 de-repression measured by qPCR – cell-based, mouse ESC, RT-qPCR, cherry-pick, esBAF inhibitor project, confirmation (AID 743176;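 active means Ring1 gene expression raised more than 2-fold over untreated cells in both replicates at either tested dose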;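 further: Ring1 transcript normalised to actin housekeeping signal by TaqMan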); details: mouse ESC E14, Ring1 mRNA RT-qPCR fold change, stronger effect = higher value
# [2] = Fgf4 repression measured by qPCR – cell-based, mouse ESC, RT-qPCR, cherry-pick, esBAF inhibitor project, confirmation (AID 743177;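 active means Fgf4 expression under 0.8 fold of control in both repeat measurements at one or both tested doses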;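 further: Fgf4 transcript normalised to actin in duplex TaqMan qPCR; cells exposed to compound for 24 h before lysis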); details: mouse ESC E14, Fgf4 mRNA qPCR fold change, stronger effect = lower value
# [3] = Bmi1 mRNA increase in mouse ESCs – cell-based, RT-qPCR, mouse ESC, single point, cherry-pick, confirmation (AID 743180;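 active means Bmi1 expression fold change above 6 at either tested concentration, seen in replicate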); details: mouse ESC E14, Bmi1 mRNA qPCR fold, stronger effect = higher value
# [4] = viability loss in A549 cells – cell-based, plate reader, single point, cherry-pick, cytotoxicity control (AID 743188); details: at 25 µM
# [5] = viability loss in HepG2 cells – cell-based, plate reader, single point, cherry-pick, cytotoxicity control (AID 743189; in the data active means activity change below about -50%); details: at 25 µM, stronger effect = lower value
# [6] = viability loss in HEK293 cells – cell-based, plate reader, single point, cherry-pick, cytotoxicity control (AID 743190; in the data active means activity change below about -38%, passing the limit was not always enough); details: at 25 µM
# [7] = A549 cell cytotoxicity, dose response, cytotoxicity control, plate reader, cherry-pick, antagonist series (AID 743412);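 further: 0% = neutral control wells and -100% = positive control wells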
# [8] = toxicity toward HepG2 liver cells – cell-based, plate reader, cherry-pick, antagonist series, cytotoxicity control, dose response (AID 743416);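 further: 0% = neutral control wells and -100% = positive control wells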
smiles,measurement,setting,value
COc1ccc(C(=O)CCc2ccccc2O)c(OC)c1,fold change,"[1]; Ring1 fold increase, at 7 µM",1.29
same,fold change,[1]; at 33 µM,1.23 (inactive)
same,Fgf4 expression fold change,"[2]; Fgf4 expression, at 7 µM",0.836
same,Fgf4 expression fold change,[2]; at 33 µM,0.979 (inactive)
same,fold change,"[3]; Bmi1 de-repression, at 7 µM",1.55
same,fold change,[3]; at 33 µM,1.13 (inactive)
same,cell viability change % (negative = cytotoxic),[4],-6.31% (inactive)
same,"activity change, negative = inhibition",[5],-33.9% (inactive)
same,"activity change, negative = inhibition",[6],14.9% (inactive)
COc1ccc(-c2csc(Nc3cccc(C)n3)n2)cc1OC,fold change,"[1]; Ring1 fold increase, at 7 µM",1.32
same,fold change,[1]; at 33 µM,1.24 (inactive)
same,fold change,"[3]; Bmi1 de-repression, at 7 µM",1.47
same,fold change,[3]; at 33 µM,2.28 (inactive)
same,cell viability change % (negative = cytotoxic),[4],-8.92% (inactive)
same,"activity change, negative = inhibition",[5],29% (inactive)
same,"activity change, negative = inhibition",[6],4.06% (inactive)
O=C(NN=Cc1ccc2c(c1)CCC2)c1ccccc1O,fold change,"[1]; Ring1 fold increase, at 7 µM",1.13
same,fold change,[1]; at 33 µM,1.24 (inactive)
same,Fgf4 expression fold change,"[2]; Fgf4 expression, at 7 µM",0.906
same,Fgf4 expression fold change,[2]; at 33 µM,0.972 (inactive)
same,fold change,"[3]; Bmi1 de-repression, at 7 µM",1.51
same,fold change,[3]; at 33 µM,1.77 (inactive)
same,cell viability change % (negative = cytotoxic),[4],-5.69% (inactive)
same,"activity change, negative = inhibition",[5],-32.1% (inactive)
same,"activity change, negative = inhibition",[6],0.295% (inactive)
COc1cc2ccccc2cc1C(=O)Nc1ccncc1,fold change,"[1]; Ring1 fold increase, at 7 µM",1.36
same,fold change,[1]; at 33 µM,1.54 (inactive)
same,Fgf4 expression fold change,"[2]; Fgf4 expression, at 7 µM",0.817
same,Fgf4 expression fold change,[2]; at 33 µM,1.21 (inactive)
same,fold change,"[3]; Bmi1 de-repression, at 7 µM",1.73
same,fold change,[3]; at 33 µM,2.14 (inactive)
same,cell viability change % (negative = cytotoxic),[4],-3.23% (inactive)
same,"activity change, negative = inhibition",[5],-16.4% (inactive)
same,"activity change, negative = inhibition",[6],6.79% (inactive)
CCc1sc(C(=O)N2CCN(CC(=O)Nc3cccc(F)c3)CC2)cc1C,fold change,"[1]; Ring1 fold increase, at 7 µM",1.14
same,fold change,[1]; at 33 µM,1.01 (inactive)
same,Fgf4 expression fold change,"[2]; Fgf4 expression, at 7 µM",1.11
same,Fgf4 expression fold change,[2]; at 33 µM,0.972 (inactive)
same,fold change,"[3]; Bmi1 de-repression, at 7 µM",1.34
same,fold change,[3]; at 33 µM,1.56 (inactive)
same,cell viability change % (negative = cytotoxic),[4],0.0417% (inactive)
same,"activity change, negative = inhibition",[5],-21.7% (inactive)
same,"activity change, negative = inhibition",[6],-24% (inactive)
C/C(=C\C(=O)c1cccnc1)Nc1ccc(C)c(C)c1,fold change,"[1]; Ring1 fold increase, at 7 µM",1.22
same,fold change,[1]; at 33 µM,1.07 (inactive)
same,Fgf4 expression fold change,"[2]; Fgf4 expression, at 7 µM",1.06
same,Fgf4 expression fold change,[2]; at 33 µM,0.903 (inactive)
same,fold change,"[3]; Bmi1 de-repression, at 7 µM",1.46
same,fold change,[3]; at 33 µM,1.59 (inactive)
same,cell viability change % (negative = cytotoxic),[4],-3.61% (inactive)
same,"activity change, negative = inhibition",[5],12.6% (inactive)
same,"activity change, negative = inhibition",[6],-0.923% (inactive)
CC(Cc1cccs1)NC(=O)c1cccc(Cl)c1 (centres undefined),fold change,"[1]; Ring1 fold increase, at 7 µM",1.11
same,fold change,[1]; at 33 µM,1.07 (inactive)
same,Fgf4 expression fold change,"[2]; Fgf4 expression, at 7 µM",1.02
same,Fgf4 expression fold change,[2]; at 33 µM,1.08 (inactive)
same,fold change,"[3]; Bmi1 de-repression, at 7 µM",1.36
same,fold change,[3]; at 33 µM,1.53 (inactive)
same,cell viability change % (negative = cytotoxic),[4],-16% (inactive)
same,"activity change, negative = inhibition",[5],-51.2% (active)
same,"activity change, negative = inhibition",[6],-22.2% (inactive)
O=C(CCNC(=O)c1ccccc1)Nc1nc2ccccc2s1,fold change,"[1]; Ring1 fold increase, at 7 µM",1.2
same,fold change,[1]; at 33 µM,0.581 (inactive)
same,Fgf4 expression fold change,"[2]; Fgf4 expression, at 7 µM",0.839
same,Fgf4 expression fold change,[2]; at 33 µM,0.653 (active)
same,fold change,"[3]; Bmi1 de-repression, at 7 µM",1.36
same,fold change,[3]; at 33 µM,1.77 (inactive)
same,cell viability change % (negative = cytotoxic),[4],-14% (inactive)
same,"activity change, negative = inhibition",[5],11.7% (inactive)
same,"activity change, negative = inhibition",[6],-12.3% (inactive)
COc1ccc(-n2nnnc2-c2nc3ccccc3s2)cc1,outcome,[7],inactive
c1ccc(-n2cnnc2SCc2cn3cccnc3n2)cc1,outcome,[7],inactive
same,outcome,[8],inactive
O=C(O)c1ccc(Nc2nc3c(s2)CCCC3)cc1,outcome,[7],inactive
same,outcome,[8],inactive
COC(=O)c1ccc2nc(-c3cccc(N)c3)cn2c1,outcome,[7],inactive
same,outcome,[8],inactive
CCc1nc(Sc2nnnn2-c2ccccc2)c2c3c(sc2n1)CCCC3,outcome,[7],inactive
same,outcome,[8],inactive
COc1ccc(S(=O)(=O)N2CCCCN3[C@H](CO)[C@H](c4ccc(-c5cccnc5)cc4)[C@@H]3C2)cc1,outcome,[7],inactive
same,outcome,[8],inactive
CCCCCc1ccc(-c2ccc(C(=O)O)cc2)nc1,outcome,[7],inactive
same,outcome,[8],inactive
COc1ccc(-c2cc(C(=O)N3CCCC3)no2)cc1,outcome,[7],inactive
same,outcome,[8],inactive
Cc1ccnc(NC(=O)c2cccc(S(=O)(=O)N3CCN(c4ccccc4)CC3)c2)c1,outcome,[7],inactive
same,outcome,[8],inactive
O=C(O)c1c2c(nc3ccccc13)/C(=C/c1ccc(O)cc1)CC2,outcome,[7],inactive
same,outcome,[8],inactive
Cc1cc(C(=O)CSc2nnc(N)s2)c(C)n1Cc1cccs1,outcome,[7],inactive
same,outcome,[8],inactive
Cc1cc(C(=O)COC(=O)C2CC2)c(C)n1-c1ccc(F)cc1,outcome,[7],inactive
same,outcome,[8],inactive
COCCCNc1ccn2nc(-c3ccccc3)cc2n1,outcome,[7],inactive
same,outcome,[8],inactive
Cc1cc(C(=O)CN2C(=O)c3ccccc3S2(=O)=O)c(C)n1C(C)C,outcome,[7],inactive
same,outcome,[8],inactive
OC1CCC(Nc2ccn3nc(-c4cccc(OCc5ccccc5)c4)cc3n2)CC1 (centres undefined),outcome,[7],inactive
same,outcome,[8],inactive
Cc1cccc(-n2ncc3c(N(C)C4CCCCC4)ncnc32)c1,outcome,[7],inactive
same,outcome,[8],inactive
Cc1cnc(NC(=O)c2ccc(OCC3CCCO3)cc2)s1 (centres undefined),outcome,[7],inactive
same,outcome,[8],inactive
CCn1c(C)cc(C(=O)CN2C(=O)c3ccccc3S2(=O)=O)c1C,outcome,[7],inactive
same,outcome,[8],inactive
O=C(O)c1ccc(N/N=C/c2ccc3ncccc3c2)cc1,outcome,[7],inactive
same,outcome,[8],inactive
Cc1ccccc1S(=O)(=O)N1[C@H](C#N)[C@H](c2ccc(C#CC3CCCCC3)cc2)[C@H]1CO,outcome,[7],inactive
same,outcome,[8],inactive
